Shiga toxin inh = A qHTS for Small Molecule Inhibitors of Shiga Toxin. inhibition, % at 38.7 µM. Vero cells, Shiga toxin protein synthesis inhibition reporter. 290,000 compounds, 9.2% hits; in the data active = inhibition mostly above about 28%, no sharp cut-off; inactive = mostly below about 43%
Cycloheximide cs = Cycloheximide Counterscreen for Small Molecule Inhibitors of Shiga Toxin. max response, %. cell reporter, cycloheximide protein synthesis inhibition counterscreen. 300,000 compounds, 12% hits; in the data active = max response mostly above about 13%, no sharp cut-off; inactive = mostly below about 14%; also: read at 38.3 µM for the half of the compounds with a filed dose
MARV entry inh = qHTS for inhibitors of binding or entry into cells for Marburg Virus; Marburg virus pseudotyped entry inhibition, cell reporter; Potency, µM (series often up to 37.8 µM), actives largely listed as inhibitors; 300,000 compounds, 1.8% hits; calls by dose curve; tested in HEK293 cells
FMDV inh = High Throughput Screening for Foot and Mouth Disease Virus Antivirals. Potency, µM (series often up to 57.9 µM), usual class: inhibitors. FMDV antiviral cell-based qHTS. AID 1159524, 2015. 410,000 compounds, 1.2% hits; calls by dose curve; tested in HEK293T cells; also: read-out not given here; nearly all actives have a fitted effect of over 45% in size
LASV entry inh = qHTS for Inhibitors of binding or entry into cells for Lassa Virus | Lassa virus pseudotype entry inhibition, cell reporter | 300,000 compounds, 1.2% hits | Potency, µM (series often up to 37.9 µM), most hits filed as inhibitors; calls by dose curve; tested in HEK293 cells; also: nearly all actives have a fitted effect of over 50% in size
HCV inhibitor = qHTS Assay for Inhibitors of Hepatitis C Virus (HCV) | Huh7.5.1 HCVcc-Cre infection, luciferase reporter, 44 h | Potency, µM (series often up to 41.8 µM), usual class: inhibitors | 340,000 compounds, 3.4% hits; active = well fitted inhibition curve with a large enough effect; inconclusive = small, poorly fitted or top-dose-only effect, or another doubt; inactive = no such curve, though single readings can be large or run the other way
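Infectious HCV cell culture screen: compound-treated cells (1,000/well, pre-plated 4 h) are infected with HCVcc-Cre at roughly 0.5 moi and grown 44 h. Infection is quantified by luciferase signal after 15 min substrate incubation at room temperature.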
A number is an active result; – = inactive; ? = inconclusive; · = not tested or not shown; + = active, no number. Rows were chosen to be rich in hits. Some 13% of all compounds tested hit in one or more screens of this group.

SMILES	Shiga toxin inh	Cycloheximide cs	MARV entry inh	FMDV inh	LASV entry inh	HCV inhibitor
COc1ccc(NC(=O)c2cccc(Cn3cc(Br)c([N+](=O)[O-])n3)c2)c(C)c1	–	–	·	–	·	10µM
Cc1ccc(-n2ncc(Cl)c2C(=O)NCc2ccccc2)cc1	57.6	42.4	·	–	·	–
C=CCn1c(C)cc(C(=O)COc2ccc(N(C)S(=O)(=O)c3ccc(NC(C)=O)cc3)cc2)c1C	·	·	·	?	·	8.9µM
O=C(N/N=C/c1ccccn1)c1cc(-c2ccc3ccccc3c2)n[nH]1	–	–	?	?	–	–
CC(C)NS(=O)(=O)c1ccc(NC(=O)NC2CCCCC2)cc1	–	14	?	–	?	–
CCc1ccccc1NC(=O)CCNS(=O)(=O)c1ccc2c(c1)CCN2C(=O)C1CC1	·	·	·	–	–	·
COc1cccc(SCc2noc(C(=O)NCCCN3CCOCC3)c2C(=O)NCCCN2CCOCC2)c1	·	·	·	–	·	–
CCOc1ccc(Nc2cc(C)c(C#N)c3nc4ccccc4n23)cc1	·	·	–	–	–	·
O=C(COC(=O)c1cc(-c2cccs2)nc2ccccc12)NCc1ccco1	90.4	29.1	–	–	–	–
Cc1ccc(CN2CCN(/N=C/c3ccc(N(C)C)cc3)CC2)cc1	–	–	–	–	–	–
Cc1ccc(C(=O)NCCc2nnc3ccc(SCC(=O)N4CCCCC4)nn23)cc1	–	–	–	–	–	–
CCCOC(=O)c1cccc(NC(=O)COc2ccc([N+](=O)[O-])cc2)c1	–	–	–	25.1µM	–	?
Cc1ccc2nc(Cl)c3cc(C(=O)N(CCN(C)C)Cc4ccco4)sc3c2c1	–	–	?	–	–	?
COCCn1c(=S)[nH]c2cc(C(=O)N3CCc4ccccc43)ccc2c1=O	–	–	?	7.9µM	?	?
CCCCN1C(=O)C(=O)NC[C@H]1Cc1cccc2ccccc12	·	·	·	–	·	·
O=C(Nc1nccs1)c1ccc(-c2ccc(Cl)cc2Cl)o1	50	26	–	–	–	–
C/C(=N\Nc1nc2ccccc2[nH]1)c1ccc([N+](=O)[O-])cc1	–	–	–	–	?	10µM
COc1cccc(CNC(=O)c2cc3c(C)nc4ccccc4c3o2)c1	–	–	·	22.4µM	·	6.31µM
O=c1cnc(-c2ccc(Cl)cc2)cn1O	–	–	·	–	·	–
COc1ccc(S(=O)(=O)N(C)C)cc1NC(=O)CSc1nc(N)cc(N)n1	–	–	–	–	–	–
COc1ccc(-c2nc3cnc(Nc4ccccc4)nc3n(C[C@H]3CCCO3)c2=O)cc1	·	·	·	–	·	·
C[C@@H]1CCCCO[C@@H](CN(C)S(=O)(=O)c2ccc(F)cc2)[C@@H](C)CN([C@H](C)CO)C(=O)c2cc(N(C)C)ccc2O1	·	·	·	–	·	·
COc1cccc(C(=O)Nc2ccc3[nH]c(=O)[nH]c3c2)c1OC	54	–	–	–	·	–
C/C(=N\Nc1ccc(Cl)cc1)c1ccncc1	–	21	–	–	–	–
COc1ccc(-c2cc(C)no2)cc1S(=O)(=O)NCc1ccc(OC(C)C)cc1	–	–	·	–	–	–
SMILES	Shiga toxin inh	Cycloheximide cs	MARV entry inh	FMDV inh	LASV entry inh	HCV inhibitor
COCCn1c(CNC(=O)c2cccc(C)c2)nc2cccnc21	·	·	·	–	–	·
Cc1ccc(N=Nc2c(O)ccc3n[nH]nc23)cc1	103.4	41.6	·	–	·	?
CCOC(=O)c1ccc2nc(C)c(CC)c(Cl)c2c1	–	–	?	–	–	–
COc1cccc2c1-c1c(O)cccc1C2=O	·	–	·	–	·	–
O=C(NC(Cc1ccccc1)c1nc2ccccc2[nH]1)c1cccc([N+](=O)[O-])c1 (stereo unspecified)	–	–	?	–	?	?
CCOC(=O)C(/C(C)=N/NC(=O)C1CC1c1ccccc1)C(C)C (stereo unspecified)	–	–	–	?	2.1µM	–
COc1ccc(-c2oc(=O)c3cc(OC)c(OC)cc3c2C#CC2(O)CCCCC2)cc1	·	·	·	–	·	–
CC/C(=N\NC(=O)Nc1ccccc1)c1c(O)n(Cc2ccccc2)c(=O)[nH]c1=O	105	35	–	–	–	–
C=CCN(c1ccccc1)S(=O)(=O)c1ccc2c(c1)NC(=O)C(C)S2 (stereo unspecified)	–	–	·	–	·	–
O=C(OCc1nc2ccccc2c(=O)[nH]1)c1cccs1	–	18.7	–	–	–	–
CN(C)CC[C@@H](c1ccccc1)c1ccccn1	·	·	–	·	·	·
CC1=NN(c2ccccc2)C(=O)C1N=Nc1ccc(S(N)(=O)=O)cc1 (stereo unspecified)	–	–	·	–	·	–
CC(=O)N1CCN(C(=O)CSc2cc(C)c(Br)cc2C)CC1	48.2	34.1	–	–	–	·
O=C(C1CCN(S(=O)(=O)c2cccs2)CC1)N1CCCC(C(F)(F)F)C1 (stereo unspecified)	–	17	–	–	–	–
c1ccc2c(c1)nc(-c1ccncc1)n2CCNc1nc(CN2CCCCC2)cs1	–	–	·	–	·	–
CC(=O)N1CCN(c2ccc(Oc3ccc([N+](=O)[O-])c(C(F)(F)F)c3)cc2)CC1	–	–	?	?	?	11µM
O=C(NC(=O)c1ccccc1O)c1ccc2c(c1)CCO2	–	–	?	–	11.2µM	–
O=c1c(-c2ccc3c(c2)OCCO3)coc2cc(O)cc(O)c12	72.7	37.5	–	–	–	–
Cc1ccc(-c2csc(Nc3ccccn3)n2)cc1	·	35	2µM	–	?	–
CS(=O)c1ccccc1O (stereo unspecified)	–	–	·	–	·	–
N=c1n(CC(=O)c2cccs2)c2ccccc2n1Cc1ccccc1	–	–	·	–	·	–
COCCCN1C(=O)c2ccc(C(=O)OCC(=O)N(C)c3ccccc3)cc2C1=O	–	–	?	–	–	–
Nc1cc(=O)nc(SCC(=O)Nc2ccc(F)cc2)n1-c1ccc(Cl)cc1	·	·	–	–	–	·
COc1cccc(NC(=O)c2ccccc2Br)c1	·	28	·	–	·	–
COCc1cc(CN(C)C(=O)c2oc3c(F)cccc3c2C)[nH]n1	–	24	–	–	–	–
SMILES	Shiga toxin inh	Cycloheximide cs	MARV entry inh	FMDV inh	LASV entry inh	HCV inhibitor
Cc1c(C(=O)N2CCN(c3ccccn3)CC2)oc2c(F)cccc12	–	–	–	–	–	–
O[C@@H]1CN(Cc2ccccc2Cl)CC[C@H]1N1CCOCC1	–	–	·	–	·	–
COc1ccc(/C=N/NC(=O)c2cccc(NC(=O)c3ccccc3)c2)c(C(=O)O)c1OC	–	32	–	–	–	–
CC(C)(C)NNC(=S)Nc1cccc(C(F)(F)F)c1	–	–	–	–	–	?
Cc1ccc(NC(=O)CSc2nc3ccc(Br)cc3[nH]2)c(C)c1	·	·	–	–	–	·
CC(=O)N1CCc2cc(N=NC3=C(O)CC(C)(C)CC3=O)ccc21	46	27	?	–	–	–
COC(=O)C1CCN(CC(=O)Nc2cc(Cl)ccc2OC)CC1	–	–	·	·	·	·
O=C(CSc1nnc(-c2ccncc2)n1-c1ccc(F)cc1)NC(=O)NCc1ccco1	–	–	–	·	–	–
COc1cccc2c1C(=N)c1c(O)c3c(c(O)c1C2=O)CC(O)(C(C)=O)CC3OC1CC(N)C(O)C(C)O1 (stereo unspecified)	·	·	0.355µM	?	0.631µM	?
CC(C)(C)OC(=O)[C@H]1[C@H](c2ccc([N+](=O)[O-])cc2)C2(C(=O)c3ccccc3C2=O)C2c3ccccc3C=NN21 (stereo partly specified)	–	12	?	–	–	?
O=C(C1Cc2ccccc2CN1S(=O)(=O)c1cccs1)N1CCCCC1 (stereo unspecified)	–	9.5	–	–	–	–

Screening data from PubChem.
